Data published in PubChem BioAssay AID1159580 (chemical genetic matrix, 2015).
Screen size: about 5,500 compounds; about 2,000 (36%) were called active. Inconclusive results (about 18%) are left out. No stated cut-off is given here; in the data, active means normalized growth mostly below about 0.91 (no sharp cut-off); inconclusive means no clear call, values can overlap the other calls; inactive means mostly above about 0.92. The list shows a part of the results.

Experiment: chemical genetic growth profiling, strain panel (AID 1159580);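 further: tested at 20 µM; growth read once vehicle control cultures reached saturation at 30 °C; 1 = growth at the plate median or of vehicle wells; lower values mean less growth of the strain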
Conditions: growth OD

Measured: normalized growth

O=C(O)CCCCC1CCSS1 (configuration not stated)
active: S. cerevisiae deletion strains, locus YLR262C, strain YPT6 (second series), active compounds read low 0.839
inactive: S. cerevisiae deletion strains, locus YJR075W, strain HOC1, active compounds read low 1 | S. cerevisiae deletion strains, locus YKL009W, strain mrt4, active compounds read low 0.978 | S. cerevisiae deletion strains, locus YKL068W, active compounds read low 1.01 | S. cerevisiae deletion strains, locus YKL085W, strain MDH1 (second series), active compounds read low 0.996 | S. cerevisiae deletion strains, locus YKL085W, strain MDH1, active compounds read low 0.996 | S. cerevisiae deletion strains, locus YKL160W, strain elf1, active compounds read low 0.988 | S. cerevisiae deletion strains, locus YKL190W, strain CNB1, active compounds read low 0.989 | S. cerevisiae deletion strains, locus YKR001C, strain vps1, active compounds read low 0.954 | S. cerevisiae deletion strains, locus YKR026C, strain gcn3, active compounds read low 0.965 | S. cerevisiae deletion strains, locus YKR091W, strain srl3, active compounds read low 0.982 | S. cerevisiae deletion strains, locus YLL001W, strain dnm1, active compounds read low 0.95 | S. cerevisiae deletion strains, locus YLL026W, active compounds read low 0.946 | S. cerevisiae deletion strains, locus YLL041C, strain sdh2, active compounds read low 0.976 | S. cerevisiae deletion strains, locus YLR027C, strain aat2, active compounds read low 0.973 | S. cerevisiae deletion strains, locus YLR039C, strain RIC1, active compounds read low 0.943 | S. cerevisiae deletion strains, locus YLR058C, strain SHM2, active compounds read low 0.968 | S. cerevisiae deletion strains, locus YLR102C, strain apc9, active compounds read low 0.984 | S. cerevisiae deletion strains, locus YLR113W, strain HOG1, active compounds read low 0.961 | S. cerevisiae deletion strains, locus YLR221C, strain rsa3, active compounds read low 0.963 | S. cerevisiae deletion strains, locus YLR258W, strain gsy2, active compounds read low 0.933 | S. cerevisiae deletion strains, locus YLR262C, strain YPT6, active compounds read low 0.969 | S. cerevisiae deletion strains, locus YLR268W, strain sec22, active compounds read low 1.06 | S. cerevisiae deletion strains, locus YLR320W, strain mms22, active compounds read low 0.98 | S. cerevisiae deletion strains, locus YLR330W, strain CHS5, active compounds read low 0.966 | S. cerevisiae deletion strains, locus YLR342W, strain FKS1 (second series), active compounds read low 0.945 | S. cerevisiae deletion strains, locus YLR342W, strain FKS1, active compounds read low 0.979 | S. cerevisiae deletion strains, locus YLR357W, strain rsc2, active compounds read low 0.901 | S. cerevisiae deletion strains, locus YLR370C, strain arc18, active compounds read low 0.986 | S. cerevisiae deletion strains, locus YLR371W, strain rom2, active compounds read low 0.973 | S. cerevisiae deletion strains, locus YLR384C, strain iki3, active compounds read low 0.977 | S. cerevisiae deletion strains, locus YLR418C, strain cdc73, active compounds read low 0.979 | S. cerevisiae deletion strains, locus YML016C, strain PPZ1, active compounds read low 0.982 | S. cerevisiae deletion strains, locus YML032C, strain rad52, active compounds read low 0.993 | S. cerevisiae deletion strains, locus YML120C, strain ndi1, active compounds read low 0.937 | S. cerevisiae deletion strains, locus YML124C, strain tub3, active compounds read low 0.98 | S. cerevisiae deletion strains, locus YMR058W, strain fet3, active compounds read low 0.968 | S. cerevisiae deletion strains, locus YMR078C, strain ctf18, active compounds read low 0.979 | S. cerevisiae deletion strains, locus YMR125W, strain sto1, active compounds read low 0.981 | S. cerevisiae deletion strains, locus YMR129W, active compounds read low 0.937 | S. cerevisiae deletion strains, locus YMR205C, strain PFK2, active compounds read low 0.921 | S. cerevisiae deletion strains, locus YMR223W, strain ubp8, active compounds read low 0.948 | S. cerevisiae deletion strains, locus YMR231W, strain pep5, active compounds read low 0.955 | S. cerevisiae deletion strains, locus YMR263W, strain SAP30, active compounds read low 0.981 | S. cerevisiae deletion strains, locus YMR307W, strain GAS1, active compounds read low 1.02 | S. cerevisiae deletion strains, locus YNL067W, strain RPL9B, active compounds read low 1.01 | S. cerevisiae deletion strains, locus YNL071W, strain lat1, active compounds read low 0.973 | S. cerevisiae deletion strains, locus YNL128W, strain TEP1, active compounds read low 0.962 | S. cerevisiae deletion strains, locus YNL153C, strain GIM3, active compounds read low 1 | S. cerevisiae deletion strains, locus YNL183C, strain NPR1, active compounds read low 0.842 | S. cerevisiae deletion strains, locus YNL209W, strain ssb2, active compounds read low 0.986 | S. cerevisiae deletion strains, locus YNL233W, strain BNI4, active compounds read low 1.01 | S. cerevisiae deletion strains, locus YNL248C, strain rpa49, active compounds read low 0.979 | S. cerevisiae deletion strains, locus YNL250W, strain rad50, active compounds read low 0.979 | S. cerevisiae deletion strains, locus YNL271C, strain bni1, active compounds read low 0.976 | S. cerevisiae deletion strains, locus YNL298W, strain CLA4, active compounds read low 0.928 | S. cerevisiae deletion strains, locus YNL307C, strain MCK1, active compounds read low 0.983 | S. cerevisiae deletion strains, locus YNL322C, strain KRE1 (second series), active compounds read low 0.97 | S. cerevisiae deletion strains, locus YNL322C, strain KRE1, active compounds read low 0.985 | S. cerevisiae deletion strains, locus YNR049C, strain mso1, active compounds read low 0.97 | S. cerevisiae deletion strains, locus YNR052C, strain pop2, active compounds read low 0.999 | S. cerevisiae deletion strains, locus YOL006C, strain TOP1, active compounds read low 1.04 | S. cerevisiae deletion strains, locus YOL012C, strain htz1 0.885 | S. cerevisiae deletion strains, locus YOL147C, strain pex11, active compounds read low 0.975 | S. cerevisiae deletion strains, locus YOR001W, strain rrp6, active compounds read low 0.962 | S. cerevisiae deletion strains, locus YOR061W, strain CKA2, active compounds read low 0.97 | S. cerevisiae deletion strains, locus YOR069W, strain VPS5, active compounds read low 0.986 | S. cerevisiae deletion strains, locus YOR070C, strain gyp1, active compounds read low 0.979 | S. cerevisiae deletion strains, locus YOR080W, strain dia2, active compounds read low 0.962 | S. cerevisiae deletion strains, locus YOR083W, strain WHI5, active compounds read low 0.989 | S. cerevisiae deletion strains, locus YOR106W, strain vam3, active compounds read low 0.957 | S. cerevisiae deletion strains, locus YOR136W, strain idh2, active compounds read low 0.969 | S. cerevisiae deletion strains, locus YOR144C, strain elg1, active compounds read low 0.973 | S. cerevisiae deletion strains, locus YOR184W, strain ser1, active compounds read low 0.973 | S. cerevisiae deletion strains, locus YOR231W, strain MKK1, active compounds read low 0.892 | S. cerevisiae deletion strains, locus YOR265W, strain rbl2, active compounds read low 0.973 | S. cerevisiae deletion strains, locus YOR270C, strain vph1, active compounds read low 1.02 | S. cerevisiae deletion strains, locus YOR290C, strain snf2, active compounds read low 0.91 | S. cerevisiae deletion strains, locus YOR316C, strain cot1, active compounds read low 0.986 | S. cerevisiae deletion strains, locus YPL051W, strain arl3, active compounds read low 0.981 | S. cerevisiae deletion strains, locus YPL055C, strain LGE1, active compounds read low 1 | S. cerevisiae deletion strains, locus YPL078C, strain atp4, active compounds read low 0.99 | S. cerevisiae deletion strains, locus YPL106C, strain sse1, active compounds read low 0.965 | S. cerevisiae deletion strains, locus YPL240C, strain hsp82, active compounds read low 0.97 | S. cerevisiae deletion strains, locus YPL241C, strain CIN2, active compounds read low 0.98 | S. cerevisiae deletion strains, locus YPL256C, strain CLN2, active compounds read low 0.94 | S. cerevisiae deletion strains, locus YPR119W, strain clb2, active compounds read low 0.977 | S. cerevisiae deletion strains, locus YPR141C, strain kar3, active compounds read low 0.985 | S. cerevisiae deletion strains, locus YPR163C, strain tif3, active compounds read low 0.989 | S. cerevisiae deletion strains, locus YPR167C, strain met16, active compounds read low 0.988 | S. cerevisiae deletion strains, strain wtn01, active compounds read low 1 | S. cerevisiae strains, strain wild type, active compounds read low 0.978
